In the library only some 1.2% were active in any assay of this set; here they are far more common.
CCT chaperon mod – changes cytosolic chaperonin activity | purified chaperonin ATPase assay, HTRF ADP detection, 30 min | activity change, % (no concentration beside the values), hits read low | hit rate 0.3% among 360,000 | AID 651819; in the data active = activity change below about -30%; note: % is set by controls: 0 for no effect and ±100 for the full control effect
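Nucleotide hydrolysis assay: TRiC at 20–40 nM final (set by batch activity) with 10 uM ATP, 30 min at 37 °C, in presence of 76 uM compound. Detection by competitive ADP HTRF, 30 min ambient.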
MmCpn inh – blocks the Methanococcus maripaludis chaperonin Mm-Cpn | purified Mm-Cpn ATPase, ADP Transcreener TR-FRET | Potency, µM (doses to about 76.9 µM), inactives show at the top dose activity, negative = inhibition, usual class: inhibitors | hit rate 0.031% among 330,000 | AID 504842; note: potency is the fitted concentration of half-maximal effect; % is set by controls: 0 for no effect and ±100 for the full control effect; nearly all actives have a fitted effect of over 80% in size
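ATPase turnover read by TR-FRET ADP competition (Eu cryptate antibody/ADP-d2, 665/590 nm): 10uM ATP final, 25nM Mm-CPN final, 30 min 37degC after 10-min compound preincubation, pH 7.4 Tris/KCl/MgCl2/DTT buffer.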
gsp ag – gsp mutant agonism; gsp mutant cells, cAMP HTRF, 30 min; Potency, µM (titrated, usually from 76.9 µM), inactives show at the highest dose activation (cAMP increase), usual class: activators; hit rate 0.13% among 340,000; active = well fitted activation curve with a large enough effect; inconclusive = small, poorly fitted or top-dose-only effect, or another doubt; inactive = no such curve, though single readings can be large or run the other way; cell line not stated here;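 note: phosphodiesterase inhibitor Ro 20-1724 added with compounds to block cAMP breakdown; potency is the fitted concentration of half-maximal effect; nearly all actives have a fitted effect of over 60% in size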
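Cells in DMEM/10% FBS with G418 were pretreated with compounds in DMSO plus […] (300 uM stock) for 30 min at 37C. cAMP was measured by HTRF (cAMP-d2 plus anti-cAMP antibody-K) after 30 min at room temperature.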
RXFP1 agonist – RXFP1 (human) receptor agonism. Q9HBX9. HEK293T-RXFP1 cAMP TR-FRET, 30 min; response scale: percent of porcine relaxin response, buffer zero. Potency, µM (series often up to 57.5 µM), without a hit: top-dose activation, hits mostly activators. hit rate 0.3% among 370,000. AID 2676; note: potency is the fitted concentration of half-maximal effect; % is set by controls: 0 for no effect and ±100 for the full control effect; nearly all actives have a fitted effect of over 60% in size
Target sequence (Q9HBX9 whole entry, looked up): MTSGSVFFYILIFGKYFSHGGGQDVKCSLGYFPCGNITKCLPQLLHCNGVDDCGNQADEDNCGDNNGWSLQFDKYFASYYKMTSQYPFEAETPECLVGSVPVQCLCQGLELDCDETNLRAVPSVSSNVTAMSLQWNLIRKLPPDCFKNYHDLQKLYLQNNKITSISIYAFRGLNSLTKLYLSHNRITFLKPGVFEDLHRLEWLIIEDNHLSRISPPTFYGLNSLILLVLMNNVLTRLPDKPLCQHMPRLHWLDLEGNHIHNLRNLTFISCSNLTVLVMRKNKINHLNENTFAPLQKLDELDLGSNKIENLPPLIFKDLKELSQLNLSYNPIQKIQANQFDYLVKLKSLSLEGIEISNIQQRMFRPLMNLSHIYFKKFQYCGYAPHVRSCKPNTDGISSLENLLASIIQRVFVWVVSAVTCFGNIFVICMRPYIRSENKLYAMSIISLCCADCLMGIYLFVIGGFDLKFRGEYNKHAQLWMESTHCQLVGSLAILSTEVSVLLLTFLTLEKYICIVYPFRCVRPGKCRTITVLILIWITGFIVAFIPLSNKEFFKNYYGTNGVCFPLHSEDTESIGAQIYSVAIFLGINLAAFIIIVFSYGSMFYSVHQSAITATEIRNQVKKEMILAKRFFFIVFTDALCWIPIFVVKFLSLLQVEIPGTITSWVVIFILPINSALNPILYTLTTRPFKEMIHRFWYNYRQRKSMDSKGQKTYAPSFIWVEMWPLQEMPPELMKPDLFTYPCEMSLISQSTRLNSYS
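HEK293 cells stably expressing RXFP1, treated 30 min at 37C with compounds plus PDE4 inhibitor Ro 20174; cAMP measured by HTRF TR-FRET. Normalized to buffer and 29 nM porcine relaxin; EC50 by Hill fit.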
RXFP1 antag – blocks the human relaxin receptor RXFP1; hit rate 0.59% among 350,000; Q9HBX9; activity change, negative = inhibition, % at 57.5 µM; HEK293-RXFP1, relaxin-stimulated cAMP HTRF, 30 min; stronger effect = lower value;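 active = activity change of -60% or lower, but not beyond a set lower limit; inconclusive = change between -60% and -40%, or beyond the set limit; inactive = change above -40%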; note: % is set by controls: 0 for no effect and ±100 for the full control effect
gsp antagonist – antagonizes gsp, the McCune-Albright syndrome mutation; hit rate 0.4% among 340,000; Potency, µM (top dose mostly 76.9 µM), without a hit: at the top dose activity change, negative = inhibition, most hits filed as inhibitors; gsp-mutant cells, cAMP HTRF, 30 min; AID 624288; calls by dose curve; cell line not stated here;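 note: intracellular cAMP measured with PDE inhibitor Ro 20-1724 present during compound exposure; potency is the fitted concentration of half-maximal effect; % is set by controls: 0 for no effect and ±100 for the full control effect; nearly all actives have a fitted effect of over 65% in size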
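HTRF cAMP measurement after 30 min RT detection following 30 min, 37C compound treatment alongside […] (added as 300 uM solution) in G418-selected cells seeded at 2000/well and grown 16–24 h.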
An asterisk follows results filed as active; ? = inconclusive; / = no result shown; [ ] = dose if it differs, or a comment. Unless noted, calls come from the whole dose curve; as a rule, active = well fitted curve in the direction sought with a large enough effect; inconclusive = small, poorly fitted or top-dose-only effect, or another doubt; inactive = no such curve, though single readings can be large; an effect the other way counts as inactive or inconclusive.

SMILES	CCT chaperon mod	MmCpn inh	gsp ag	RXFP1 agonist	RXFP1 antag	gsp antagonist
CCN(CC)c1nc(N(CC)CC)[nH]c(=O)n1	-1	/	18%	/	-8	0%
CCN(C(=O)CN1C(=O)NC2(CCc3ccccc32)C1=O)C1CCS(=O)(=O)C1 (stereo not given)	-34*	-5%	-26%	0%	1	5%
COc1ccc(C(=O)NCCn2cc(SCC(=O)Nc3ccc4c(c3)OCCO4)c3ccccc32)cc1	/	/	/	1%	/	/
Cc1ccc(CSc2nc3ccsc3c(=O)n2Cc2ccccn2)cc1	-8	0%	-47%	0%	3	-17%
O=[N+]([O-])c1ccc(N/N=C/c2cccc(O)c2O)c(S(=O)(=O)N2CCOCC2)c1	1	4%	16%	0%	-1	?
COC(=O)CCc1nc2ccccc2[nH]c1=O	0	-2%	-47%	1%	-3	11%
COc1ccccc1CNC(=O)CCn1c(=O)c2ccccc2n(CC(=O)Nc2cc(Cl)ccc2C)c1=O	/	/	/	-1%	/	/
O=C(Nc1ccc(C(O)(C(F)(F)F)C(F)(F)F)cc1)c1ccc(Cl)c([N+](=O)[O-])c1	2	1%	-39%	-2%	-89*	35µM*
O=C1/C(=C/c2ccccn2)SC(=S)N1Nc1ncc(C(F)(F)F)cc1Cl	-4	/	-7%	/	-72*	?
Cc1ccc(C(CC(=O)NCC2(c3ccccc3)CCCC2)c2ccccc2)c(O)c1 (stereo not given)	/	/	/	2%	-65*	/
COC(=O)c1[nH]c2ccc(C)cc2c1NC(=O)CCN1CCN(C2CCCCC2)CC1	/	0%	/	2%	/	/
O=C1NN(c2ccc(F)c(Cl)c2)C(=O)/C1=C\c1cccc(OC(=O)c2cccs2)c1	-1	0%	-11%	0%	-86*	-3%
O=C(NCCOCCO)C(=O)Nc1c2c(nn1-c1ccc(F)cc1)CSC2	/	/	/	1%	3	/
CCC(NS(=O)(=O)c1cnn(CC)c1)c1ccccc1 (stereo not given)	-3	4%	-1%[15.4 µM]	0%	-3	11%
Cc1cccc(C)c1NC(=O)Cn1cc(S(=O)(=O)Cc2ccc(F)cc2)c2ccccc21	/	/	/	-1%	?	/
CCc1ccc(CN2CCCC(C(=O)Nc3ccccc3-c3ccc(OC)cc3)C2)o1 (stereo not given)	-1	-1%	-29%	0%	-77*	-4%
CN(Cc1cn(C)nc1-c1ccc(Oc2ccccc2)cc1)Cc1cnc2ccccn12	-1	0%	?	-1%	8	40µM*
Cn1c(=Nc2ccc(N3CCOCC3)cc2)ccc2ccccc21	1	-3%	-5%	2%	-10	-5%
Cc1nc2ccc([N+](=O)[O-])cc2c(=O)n1Cc1cccc(F)c1	-1	0%	14µM*	23%	-9	10%
Cc1ccc2c(c1)nnn2C1CCN(S(=O)(=O)c2cccc(S(=O)(=O)N(C)C)c2)CC1	1	1%	18%	0%	1	25µM*
O=C(NCCCN1CCOCC1)c1ccc(S(=O)(=O)Nc2cccc(C(F)(F)F)c2)cc1	-37*	0%	14%[15.4 µM]	1%	16	5%
CN(C)c1ccc(NC(=O)N2CCOCC2)cc1	0	?	0%	0%	-69*	?
CN(CC(=O)Nc1ccccc1Cl)C(=O)COC(=O)Cc1c(F)cccc1Cl	-1	-7%	10%	13µM*	-7	7%
Cc1ccc(C(=O)NCc2ccc(N(C)C)cc2)cc1NC(=O)c1nsc2ccccc12	/	/	/	0%	-23	/
O=C1c2cccc(O)c2C(=O)c2c(O)cccc21	/	-1%	/	7%	-6	/
